# RecA splice inh: inhibitors of M. tuberculosis RecA intein splicing; inhibition, % (concentration not given with the values); P9WHJ3; cell-free RecA intein splicing, fluorescence; hit rate 0.75% among 290,000; in the data active means inhibition above about 30%;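 further: 0% = vehicle wells and 100% = reference inhibitor control wells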
# DUSP3 inh: inhibitors of human VHR1 phosphatase (DUSP3); P51452; recombinant VHR phosphatase, pNPP absorbance; inhibition, % at 13.3 µM; hit rate 0.52% among 290,000; AID 1654; in the data active means inhibition above about 50%
# Target sequence (P51452 whole entry, looked up): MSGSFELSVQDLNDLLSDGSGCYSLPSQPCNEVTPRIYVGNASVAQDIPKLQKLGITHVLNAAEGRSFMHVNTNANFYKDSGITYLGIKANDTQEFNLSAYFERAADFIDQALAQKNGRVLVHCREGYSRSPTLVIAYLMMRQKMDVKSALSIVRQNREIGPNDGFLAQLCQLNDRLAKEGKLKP
# PriA SSB inh: blocks PriA binding to SSB C-terminal tail. inhibition, % at 33 µM. hit rate 0.6% among 430,000. AlphaScreen SSBct-PriA binding, biotinylated peptide; in the data active means inhibition mostly above about 37%, no sharp cut-off; inactive means mostly below about 20%;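 further: plate controls were negative control peptide for no effect and reference peptide for full effect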
# 3CLpro inhibitor: SARS-CoV 3CLpro protease inhibition | P0C6X7 | recombinant SARS-CoV 3CLpro, quenched FRET peptide cleavage | inhibition, % at 6 µM | hit rate 0.14% among 290,000 | AID 1706; in the data active means inhibition above about 12%
# CCHF vOTU inh: CCHFV vOTU protease inhibition; Pep-AMC fluorescence; inhibition, % at 11.5 µM; hit rate 0.55% among 370,000; in the data active means inhibition above about 30%; further: 0% = vehicle wells with enzyme and 100% = no enzyme wells
# GFP chromophore: counter-screen: blocks GFP chromophore formation; AID 434968; hit rate 83% among 2,100; shares compounds with RecA splice inh; EC50, µM; cell-free GFP chromophore formation, fluorescence; call rule not given here
# Starred values were filed as active, the others as inactive; nt = no result given. Sampled rows, rich in hits. Any-hit rate of the full collection: about 1.7%.
SMILES,RecA splice inh,DUSP3 inh,PriA SSB inh,3CLpro inhibitor,CCHF vOTU inh,GFP chromophore
CCOC(=O)C1=C(C)NC2(O)c3ccccc3C(=O)C12O (stereo not drawn),32.9*,11.3,-0.4,-1.1,10.2,27.7*
Cc1ccc(NC(=O)C(CC(C)C)NC(N)=O)cc1 (stereo not drawn),32.8*,-8.5,-0.9,-0.4,-2.0,>38
O=C(CCc1ccccc1Br)NC[C@H](O)c1cccc2ccccc12,nt,nt,2.0,nt,nt,nt
CCOC(=O)c1ccc(CC2S/C(=C(\C#N)C(C)=O)NC2=O)cc1 (stereo not drawn),81.7*,34.6,-3.9,6.2,21.4,>38
Cc1cccc(C)c1NC(=O)C(c1ccccc1)n1c(=O)c(-c2ccccc2)nc2ccccc21 (stereo not drawn),nt,nt,nt,nt,-5.7,nt
O=C(CN1CCCCC1)Nc1sc2c(c1C(=O)Nc1ccc(F)cc1)CCCC2,nt,nt,-13.0,nt,nt,nt
N=C1CCC(=N)c2c1c(O)c1ccccc1c2O,90.7*,-0.7,73.8*,7.1,nt,27.6*
O=c1[nH]c(Sc2ccc([N+](=O)[O-])cc2[N+](=O)[O-])nc2ccccc12,33.9*,nt,6.7,nt,4.3,31.1*
N#Cc1nccnc1S(=O)(=O)c1cccs1,67.9*,-2.5,-13.9,-0.6,-3.6,32.1*
Cc1cc(C)c(S(C)(=O)=O)c(Oc2cccc(C(F)(F)F)c2)n1,32.6*,11.8,-10.9,0.4,6.7,>38
CC(=O)Nc1ccc2c(c1)CCCN2C(C)=O,nt,nt,4.0,nt,nt,nt
Cc1ccc(-c2ccc(C3C(C#N)=C(N)Oc4n[nH]c(C)c43)o2)cc1 (stereo not drawn),67.5*,35.6,12.0,-2.4,0.9,36.2*
N#Cc1c(C#N)c(O)c2ccccc2c1O,83.8*,-2.5,-3.5,-2.0,-0.9,2.42*
CCNc1nc(-c2cc(C)n(Cc3ccco3)c2C)cs1,6.8,2.5,-13.3,-0.9,6.1,nt
Cc1ccc2c(c1)-c1c(ssc1=S)C(C)(C)N2C(=O)CSc1nncn1C,47.3*,18.0,58.0,-0.2,-2.0,12.9*
CCCOc1ccc(S(=O)(=O)NCCN2CCN(c3ccc(F)cc3)CC2)cc1,nt,nt,-3.0,nt,nt,nt
Nc1c(N2CCOCC2)cc(Cl)c2nonc12,0.0,-0.8,2.8,-7.2,-1.8,nt
CCOc1ccccc1NC(=O)CSc1nccn2nc(-c3cccc4ccccc34)cc12,nt,nt,0.0,nt,nt,nt
CC1=NNC(=O)/C1=C\c1cn(-c2ccccc2)nc1-c1cccs1,97.1*,-2.2,3.0,-2.5,2.1,2.83*
CCc1nnc(NC(=O)CSc2nnc(-c3ccc(OC)cc3)n2C)s1,1.4,-1.5,3.0,1.2,0.6,nt
Cc1ccc(NC(=O)c2ccccc2NC(=O)c2cccc(F)c2)c(C(=O)c2ccccc2)c1,nt,nt,-13.0,nt,nt,nt
Cc1cccc(NC(=O)CSc2c3c(nc4ccccc24)CCC3)n1,17.5,20.7,-3.5,0.9,-2.5,nt
O=C(Nc1ccccc1Cc1nc(-c2cnccn2)no1)[C@@H]1COc2ccccc2O1,nt,nt,-6.0,nt,nt,nt
Cn1cc(S(=O)(=O)NCC(O)Cc2ccccc2)cn1 (stereo not drawn),nt,nt,-9.0,nt,nt,nt
Cc1nn(-c2ccccc2)c(Cl)c1C1C(C#N)=C(N)Oc2c1c(C)nn2-c1ccccc1 (stereo not drawn),12.3,27.7,3.5,2.6,16.8,nt
SMILES,RecA splice inh,DUSP3 inh,PriA SSB inh,3CLpro inhibitor,CCHF vOTU inh,GFP chromophore
Cc1nnc(NC(=O)c2nc(S(=O)(=O)Cc3ccccc3C)ncc2Cl)s1,67.1*,-36.6,6.0,-3.0,5.2,>38
CCCCn1c(NC(=O)c2ccccc2Cl)c(C#N)c2nc3ccccc3nc21,26.8,34.2,36.2,3.5,8.6,nt
COc1ccccc1NC(=O)c1ccc(NC(=O)CN2CCCCC2)cc1,nt,nt,-6.3,nt,23.6,nt
CC(C)NC(=S)NC1(C)CCS(=O)(=O)C1 (stereo not drawn),47.6*,2.9,-3.2,1.3,-14.6,>38
CCCCN(CCCNC(=O)Cn1nc(CC)n2c(cc3sc(C)cc32)c1=O)Cc1ccccc1,1.6,-3.0,-31.9,0.5,19.3,nt
COc1ccc(CNC(=O)c2nc(S(=O)(=O)Cc3ccccc3)ncc2Cl)cc1,81.9*,9.2,-16.5,0.2,13.6,14.8*
CC1=C(C)CC2(SC1)C(=O)N(c1ccccc1)N=C2N (stereo not drawn),75.8*,37.4,4.2,2.2,-12.6,4.15*
Nn1c(SCC(=O)NCc2ccc(F)cc2)nncc1=O,nt,nt,-20.0,nt,nt,nt
CCS(=O)(=O)c1ncc(Cl)c(C(=O)Nc2ccc(C)cc2)n1,64.5*,-17.9,-8.7,3.1,-6.0,22.7*
COc1ccc(-c2ccc(=O)n(CCCC(=O)N(C)c3ccccc3)n2)cc1OC,nt,nt,-6.0,nt,nt,nt
Cc1onc(-c2c(Cl)cccc2Cl)c1C(=O)N1C(C)CCCC1C (stereo not drawn),81.1*,1.2,-5.5,2.5,5.8,>38
